According to PubChem BioAssay AID892 (National Center for Advancing Translational Sciences (NCATS), 2007):
Hit rate of the full screen: of about 75,000 compounds, about 20 (0.03%) were called active. The call rests on the fitted dose curve; in most records, active means well fitted inhibition curve with a large enough effect; inconclusive means small, poorly fitted or top-dose-only effect; inactive means no such curve, though single readings can be large or run the other way. The list is a sample of the results.

Target: Breast cancer type 1 susceptibility protein (Homo sapiens) (UniProt P38398)
Sequence (P38398 whole entry, looked up): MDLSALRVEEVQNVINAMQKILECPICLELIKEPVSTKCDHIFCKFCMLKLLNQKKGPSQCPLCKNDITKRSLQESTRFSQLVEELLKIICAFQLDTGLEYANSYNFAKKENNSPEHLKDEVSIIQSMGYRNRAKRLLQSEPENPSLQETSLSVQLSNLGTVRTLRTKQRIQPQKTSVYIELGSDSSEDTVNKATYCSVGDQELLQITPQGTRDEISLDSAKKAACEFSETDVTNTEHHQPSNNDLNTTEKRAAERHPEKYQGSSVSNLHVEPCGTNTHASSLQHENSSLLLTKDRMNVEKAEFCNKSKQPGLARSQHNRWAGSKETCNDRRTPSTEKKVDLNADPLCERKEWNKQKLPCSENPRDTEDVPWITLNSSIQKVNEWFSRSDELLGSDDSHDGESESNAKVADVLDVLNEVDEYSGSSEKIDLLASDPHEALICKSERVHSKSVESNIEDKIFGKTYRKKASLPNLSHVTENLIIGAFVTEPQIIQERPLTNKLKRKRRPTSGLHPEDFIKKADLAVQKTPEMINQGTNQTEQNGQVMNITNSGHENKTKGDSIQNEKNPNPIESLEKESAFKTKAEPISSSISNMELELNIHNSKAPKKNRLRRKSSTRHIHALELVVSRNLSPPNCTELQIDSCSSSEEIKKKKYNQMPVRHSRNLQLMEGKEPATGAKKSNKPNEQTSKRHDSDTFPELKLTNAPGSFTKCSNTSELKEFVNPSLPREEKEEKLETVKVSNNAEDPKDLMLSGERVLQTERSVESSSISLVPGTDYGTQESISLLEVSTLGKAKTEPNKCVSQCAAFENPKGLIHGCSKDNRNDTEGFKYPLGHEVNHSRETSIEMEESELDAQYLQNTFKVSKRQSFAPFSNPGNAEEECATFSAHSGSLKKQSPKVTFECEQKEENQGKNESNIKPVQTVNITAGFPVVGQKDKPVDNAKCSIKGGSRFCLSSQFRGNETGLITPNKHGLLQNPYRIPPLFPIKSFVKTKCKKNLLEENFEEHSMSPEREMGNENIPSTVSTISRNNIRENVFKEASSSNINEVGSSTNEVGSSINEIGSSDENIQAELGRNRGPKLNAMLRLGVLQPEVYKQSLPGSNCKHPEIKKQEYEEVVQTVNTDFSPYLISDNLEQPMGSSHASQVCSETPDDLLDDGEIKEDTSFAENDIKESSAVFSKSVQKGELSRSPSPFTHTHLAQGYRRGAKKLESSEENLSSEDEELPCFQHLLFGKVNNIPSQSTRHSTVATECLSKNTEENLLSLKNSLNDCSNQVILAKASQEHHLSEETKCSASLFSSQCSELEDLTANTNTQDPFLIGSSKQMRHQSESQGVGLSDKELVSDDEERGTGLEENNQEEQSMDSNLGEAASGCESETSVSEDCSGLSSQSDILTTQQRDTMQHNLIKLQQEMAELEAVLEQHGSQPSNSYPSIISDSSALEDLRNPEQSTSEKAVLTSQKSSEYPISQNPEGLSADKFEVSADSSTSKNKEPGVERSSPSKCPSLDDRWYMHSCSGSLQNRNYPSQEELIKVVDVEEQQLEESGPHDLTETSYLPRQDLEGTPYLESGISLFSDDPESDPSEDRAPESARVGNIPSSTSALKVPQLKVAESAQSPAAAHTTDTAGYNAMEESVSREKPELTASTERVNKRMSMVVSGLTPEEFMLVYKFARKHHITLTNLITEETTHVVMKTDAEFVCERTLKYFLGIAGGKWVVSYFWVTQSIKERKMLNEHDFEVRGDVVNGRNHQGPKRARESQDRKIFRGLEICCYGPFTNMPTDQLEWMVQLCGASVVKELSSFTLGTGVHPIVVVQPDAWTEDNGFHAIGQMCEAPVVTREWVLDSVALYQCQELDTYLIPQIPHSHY
Assay: qHTS Assay for Inhibitors of BRCT-Phosphoprotein Interaction (Red Fluorophore)
Settings: BRCT-phosphopeptide binding, red fluorescence polarization; series mostly up to 76.9 µM; activity change, negative = inhibition: at the top concentration
Protocol: NIH Molecular Libraries Screening Centers Network [MLSCN]
NIH Chemical Genomics Center [NCGC]
PI Name: Natarajan, Amarnath; University of Texas
A complex of BRCT (C-terminal portion of BRCA1, MW ~35 kDa, His-tagged) and fluorescently labeled pBACH1 phosphorylated 10 aa peptide fragment of BACH1, a helicase implicated in DNA repair, is incubated with library members. Inhibitors of BRCT-pBACH1 binding are detected by a decrease in the fluorescence polarization (FP) of the fluorophore. In order to minimize the effect of fluorescence artifacts and to increase the overall robustness of the screen, the compound library members were incubated in separate reactions with rhodamine-labeled probe-protein complexes. Protein and labeled probes were supplied by Dr. Amarnath Natarajan, Department of Pharmacology and Toxicology, University of Texas Medical Branch Galveston, TX.
Assay Buffer: 16mM Na2HPO4, 4 mM NaH2PO4, 150 mM NaCl, 1 mM EDTA, 1 mM DTT, 0.02% NaN3, and 0.01% Tween 20 at pH 7.3.
Assay Controls: 100 nM TAMRA labeled decapeptide dispensed into columns 3 and 4 to generate negative control (full inhibition of
binding, -100 % activity). 100 nM labeled decapeptide/100 nM protein in columns 1, 2, 5 - 48. Titration of unlabeled decapeptide control (from 10 mM, then 1:2 dilution in duplicate) pin-transferred to column 2, rows 1 to 16. Column 1 is neutral.
Three uL of reagents were dispensed to 1536-well Greiner black solid-bottom plates. Compounds and controls (23 nL) were transferred via Kalypsys PinTool. The plates were incubated for 12 min at room temperature, and then read on ViewLux (Perkin-Elmer) High-throughput CCD imager using BODIPY for the rhodamine-labeled decapeptide probe polarization filter sets. During dispense, reagent bottles were kept submerged into 4 deg C water bath and all liquid lines were covered with aluminum foil to minimize probe and protein degradation. All screening operations were performed on a Kalypsys robotic system (Kalypsys, Inc., San Diego, CA) containing one RX-130 and two RX-90 anthropomorphic robotic arms. The timing and order of assay plates passing through the screening system were adjusted such that each compound library plate was assayed against the fluorescein- and rhodamine-labeled assay systems at immediately adjacent time points.
On the % scale 0 is the no-effect control and ±100 the full control effect.

Activity change, negative = inhibition, inactive:
CCOC(=O)Nc1ccc2c(c1)N(C(=O)CN1CCN3CCCC3C1)c1ccccc1CC2 (stereo not given) -0.847%
COc1ccc(C)cc1-n1nnnc1SCC(=O)c1cc(C)n(Cc2ccco2)c1C 0.289%
O=C(CN1CCN(c2ccccc2F)CC1)c1ccc2c(c1)OCO2 -0.354%
COc1ccc(OC)c(NC(=O)CN2CCN(C(=O)c3ccco3)CC2)c1 -0.4%
COCCn1nnnc1C(c1ccccc1Cl)N1CCN(c2ccccc2OC)CC1 (stereo not given) 0.147%
COC(=O)[C@@H]1C[C@@]2(O)[C@H](O)[C@H](O)[C@H](O)C[C@H]2N1CC1CCCCC1 1.56%
CC(C)Oc1ccc(C2NC(=O)NC2=O)cc1 (stereo not given) 0.371%
O=C(CN(Cc1ccccc1)C(=O)c1ccc2c(c1)OCCO2)NCc1ccc2c(c1)OCO2 0.515%
CC(=O)N1CCC2(CCCN(Cc3ccccc3)C2)CC1 -2.8%
COc1ccccc1NC(=O)CSc1nnc(Cc2cccn2C)n1-c1ccc(F)cc1 -0.19%
O=C(CSc1ncccn1)NC(=O)NCc1ccccc1 -0.146%
Cc1ccsc1C(=O)OCC(=O)c1cc(C)n(CC2CCCO2)c1C (stereo not given) -2.25%
COc1ccc(NC(=O)CCNC(=O)Cn2ccc3ccccc3c2=O)c(OC)c1 1.77%
Cc1ccccc1CSc1nnc(-c2cccnc2)n1N -1.84%
COc1cc(C(=O)N(Cc2ccc(N(C)C)cc2)C2CCS(=O)(=O)C2)cc(OC)c1OC (stereo not given) -2.5%
CCCCCCN(C(=O)CCCCCN1C(=O)NC(c2ccc(C(F)(F)F)cc2)C(C(=O)OCc2ccccc2)=C1C)C(C(=O)NCCCC)c1ccc(OCC(=O)OC)c(C(=O)OC)c1 (stereo not given) -1.73%
CC1CCc2sc3nc(N4CCN(CCO)CC4)n4ncnc4c3c2C1 (stereo not given) -1.52%
Cc1ccc(NC(=O)N2CCC(C(=O)NCc3ccc(F)cc3)CC2)cc1 -0.897%
CC(CCC(=O)O)C1CCC2C3C(O)C[C@@H]4CC(O)CC[C@@]4(C)C3CC[C@@]12C (stereo not given in full)
Cn1c(=O)c2[nH]c(NCC3CCCO3)nc2n(-c2ccccc2)c1=O (stereo not given) 0.15%
FC(F)(F)c1cccc(Nc2ncnc3ccccc23)c1 0.0326%
CCOC(=O)C1CCN(C(=O)Nc2ccc(Cl)cc2)CC1 -0.981%
CCS(=O)(=O)N1CCC(C(=O)N2CCN(c3ccccc3)CC2)CC1 -1.29%
CCN(CC)CCNC(=O)C1c2ccccc2C(=O)N(C)C1c1cn(C)c2ccccc12 (stereo not given) 1.12%
CCCCC(=O)Nc1cc(C)c2c(=O)oc3ccccc3c2n1 1.23%
COc1ccc(CCNC(=O)CSc2nnc(-c3cccc(F)c3)o2)cc1OC -0.833%
COC(=O)C1=C(C)OC(N)=C(C#N)C1c1cc(OC)ccc1OC (stereo not given) -1.63%
C[C@H](CCC(=O)NCC(=O)O)[C@H]1CC[C@H]2[C@H]3[C@@H](C[C@@H](O)[C@]12C)[C@]1(C)CC[C@H](O)C[C@@H]1C[C@@H]3O 1.09% [at 34.4 µM]
CCOc1ccccc1NC(=O)c1cc(S(=O)(=O)N2CCC3(CC2)OCCO3)ccc1F -0.357%
COC(=O)CC1C(C)(C)C(OC(C)=O)C2CC3=C4CC(=O)OC(c5ccoc5)[C@]4(C)CCC3[C@@]1(C)C2=O (stereo not given in full) -0.484%
CCOc1cc(CO)ccc1OCC(=O)N1CCCCC1 0.944%
O=C(Nc1nc2cc3c(cc2s1)OCCO3)c1cccc(S(=O)(=O)N2CCOCC2)c1 0.128%
CN(C(=O)COc1nnc(-c2cccs2)c(-c2cccs2)n1)c1ccccc1 0.0324%
COCC(C)n1c(SCc2ccc(C(=O)OC)o2)nc2ccccc2c1=O (stereo not given) 0.312%
CO[C@H]1COC(=O)[C@@H](OCc2ccccc2)/C=C\[C@H](C)[C@@H](OC)COC(=O)[C@H](OCc2ccccc2)/C=C\[C@@H]1C 3% [at 15.4 µM]
CCC(c1nnnn1C1CCCC1)N1CCN(C(=O)c2ccco2)CC1 (stereo not given) -1.2%
CC1CCCCN1CC(=O)NCc1ccc2c(c1)OCO2 (stereo not given) 1.54%
O=C(NCc1ccccn1)c1c(O)c2c([nH]c1=O)CCCC2 0.105%
O=C(CC1OC(=O)c2ccccc21)NC1CCCCC1 (stereo not given) -2.01%
COc1ccc(-c2nc(CS(=O)CC(=O)NCc3ccccn3)c(C)o2)cc1 (stereo not given) -19%
Cc1nnc(SCc2cc(=O)[nH]c(N3CCN(Cc4ccccc4)CC3)n2)s1 0.597%
CC(C)NC[C@H](O)c1ccc2ccccc2c1
Cc1nc2nc3c(cn2n1)C(=O)CC(c1ccccc1)C3 (stereo not given) 2%
COCCCNC(=O)Cn1cc(C(=O)C2CC2)c2ccccc21 0.296%
CN(c1ccc(C(=O)N2CCc3ccccc3C2)cc1)S(C)(=O)=O 0.655%
COCCCNC(=O)COc1cc(C)c(Cl)c(C)c1 -0.153%
Cc1cccc(OCc2nnc(SCC(=O)N3CCN(C(=O)c4ccco4)CC3)n2C)c1C -1.17%
CCCOC(=O)Nc1sc2c(c1C(=O)OCC)CCC2 -0.873%
CCOC(=O)c1cnc(-n2nc(C)cc2C)nc1-n1nc(C)cc1C 1.6%
CN(C(=O)CSc1nnnn1-c1ccccc1)C1CCCCC1 0.11%
Cc1ccc(Cn2ccc(NC(=O)c3cc(C(C)C)on3)n2)cc1 -1.44%
COc1ccccc1N1CCN(C(=O)c2c(-c3c(Cl)cccc3Cl)noc2C)CC1 -1.13%
Cc1ccccc1NC(=O)Cc1nnc(SCC(=O)N2CCN(c3ccccc3)CC2)n1C -0.997%
CCCCCCC(=O)N(O)C1CC(=O)N(c2ccccc2)C1=O (stereo not given) 0.0619%
C=CCNC(=O)C12CC3CC(C1)CC(C(=O)NCC=C)(C3)C2 1.88%
COC(=O)N1CCC2(CCCN(c3ccncc3)C2)CC1 0.168%
O=C1NC(c2cc3c(cc2Cl)OCO3)Oc2ccccc21 (stereo not given) -0.188%
COC(=O)[C@H](C)[C@H]1C[C@]1(C)[C@H](NC(=O)OCc1ccccc1)c1ccccc1 -0.78%
CN(c1ccccc1)c1ccc(/C=c2\s/c(=C(/C#N)C(=O)C(C)(C)C)n(Cc3ccco3)c2=O)cc1 0.0549%
Cc1cccc(NC(=O)CSC(N)=O)c1C 1.83%
Cc1ccc(N)cc1-n1c(C)ccc1C -0.377%
CCCCOc1ccc(NC(=O)CSCC(=O)OCC)cc1 1.6%
CCOCCc1c(O)nc(SCC(=O)NCc2ccco2)[nH]c1=O 0.81%
Cc1cc(NS(=O)(=O)c2ccccc2)no1 0.303%
CCOC(=O)C1CCc2nc3ccccc3c(=O)n21 (stereo not given) 0.238%
Cc1ccccc1N1CCN(S(=O)(=O)C[C@@]23CC[C@H](C[C@H]2NC(=O)[C@@H](N)CCS(C)(=O)=O)C3(C)C)CC1 1.13%
CC(=O)N1CCN(c2ccc(NCc3ccc(C(C)C)cc3)cc2)CC1 -0.552%
O=C(CC1(O)C(=O)N(CN2CCOCC2)c2ccccc21)c1ccccc1 (stereo not given) -1.06%
O=C(CCSc1ccccc1)NCCSc1ccccn1 -0.965%
Cc1cc(C)c2cc(CN(Cc3cccs3)Cc3nnnn3CC3CCCO3)c(=O)[nH]c2c1 (stereo not given) 0.129%
N#CCC(=O)NC(=O)NCC1CC1 -0.938%
O=C1Nc2ccccc2C12Nc1ccccc1S2 (stereo not given) -1.05%
Cc1nc2ccc(C(=O)N3CCSCC3)cc2s1 0.85%
CN1CCN(c2ncncc2-c2ccc(C(=O)N(C)C)cc2)CC1 0.793%
CC1(C)SC2C(NC(=O)COc3ccccc3)C(=O)N2C1C(=O)O (stereo not given) 1.66%
CCn1cc(C(=O)N2CCN(C3CCCCC3)CC2)c2cc(OC)c(OC)cc2c1=O -2.62%
CN1[C@@H]2CC[C@H]1CC(NC(=O)c1nn(C)c3ccccc13)C2 (stereo not given in full) -2.5%
CC(C)(C)Oc1ncc(Br)c(OC(C)(C)C)n1 -0.0878%
C[N+](C)(C)CCCCCNCC12CC3CC(CC(C3)C1)C2 2.52%
CCCC(C(=O)N1CCOCC1)N1C(=O)C2C3C=CC(C3)C2C1=O (stereo not given) -0.786%
CN1CCCC(OC(=O)COc2ccc(Br)cc2)C1 (stereo not given) 0.984%
CCC1=C(OC(=O)N(CC)CC)N2C(=O)OC(=NCCc3c[nH]c4ccccc34)[C@]2(C)[C@H]2C1=CC[C@H]1C(=O)N(CC)C(=O)[C@H]12 -2.69%
COC(=O)C1C(=O)c2c([nH]c(C(=O)OCCSC)c2C)CC1C (stereo not given) -0.968%
CC(C)(C)[Si](OCC[C@@H]1C[C@@]1(C)[C@@H](NP(=O)(c1ccccc1)c1ccccc1)c1ccccc1)(c1ccccc1)c1ccccc1 0.34%
COc1ccc(-c2oc3cc(OC)ccc3c2C(=O)c2ccc(C#N)cc2)cc1 -0.0684%
CCOC(=O)c1c(C)[nH]c(C)c1C(=O)CSc1nc(N)cc(N)n1 3.67%
O=C1c2ccccc2C(O)N1Cc1ccccc1Cl (stereo not given) 0.325%
CSc1nnc2c(n1)OC(c1ccsc1)N(C(C)=O)c1ccccc1-2 (stereo not given) -0.404%
COC(=O)c1ccc(CSc2ccccc2C)o1 -1.04%
COc1ccc(-c2nc3cnc(Oc4ccccc4)nc3n(Cc3cccs3)c2=O)cc1 -1.57%
CC1=NC2(CCCc3c2no[n+]3[O-])N(O)C1(C)C (stereo not given) -0.694%
COc1cc(C2C(C(=O)c3ccc(C)o3)=C(O)C(=O)N2Cc2cccnc2)ccc1O (stereo not given) 0.46%
Cc1c(-c2nn(C)c(=O)c3ccccc23)oc2ccc(F)cc2c1=O 0.563%
O=C(C1CCN(CC2CCCCC2)CC1)N1CCCC1 -0.503%
COC(=O)[C@@H]1C[C@@]2(O)[C@@H](O)[C@@H](O)[C@@H](O)C[C@H]2N1Cc1ccc(C)s1 1.57%
CC(C)(C)c1ccc(C(=O)CSc2ncn[nH]2)cc1 -3.08%
C=CCSc1nnc(Cn2c(=O)sc3ccccc32)n1C -0.684%
CCCC(=O)Nc1ccc(Cl)c(NC(=O)c2ccc(Br)o2)c1 -0.589%
NC(=O)CSc1oc(-c2cccs2)nc1S(=O)(=O)c1ccccc1 -0.411%
COC(=O)c1cn(C)c2ccc(S(=O)(=O)N3CC(C)CC(C)C3)cc2c1=O (stereo not given) 0.974%
COc1ccc(-c2nnc(SCC(=O)NC3CCCCC3)o2)cc1OC -0.73%
Cc1ccccc1-c1nc(N(C)Cc2ccco2)c2ccccc2n1 -1.42%
CC(C)OCCCNC(=O)CNC(=O)c1cccs1 2%
Cc1ccc2cccc(O)c2[n+]1[O-] 0.606%
O=C(c1ccc(=O)[nH]c1)N(Cc1ccco1)C1(C(=O)NC2CCCCC2)CCCCC1 0.273%
